The entries come from a sample that favours hits as a whole.
ERG-DNA inh: blocks human ERG Ets domain binding to DNA. hit rate 0.028% among 370,000. Potency, µM (titrated, usually from 76.9 µM), for the others: at the top dose FP activity, negative = inhibition, hits mostly inhibitors. AID 624246. P11308. fluorescence polarization, His-ERG Ets domain / labelled DNA; active means well fitted inhibition curve with a large enough effect in the polarisation, with a control signal flat; inconclusive means small, poorly fitted or top-dose-only effect, or effect the other way, or a change in a side signal; inactive means no such curve, though single readings can be large or run the other way; the % refers to the polarisation;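 further: polarization taken with two DNA probes labelled with fluorescein and Texas red; potency means the concentration at half of the fitted maximal effect; % of control where 0% means no effect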
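His-tagged ERG Ets domain (1 uM in the protein solution; 300mM KCl, 50mM Tris-HCl, 1mM EDTA, 1mM DTT, pH 7.5) received compound, then a probe mix of 5 nM fluorescein-DNA and 100nM Texas-615-DNA. Fluorescence polarization was read for both dyes.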
Gal4-VP16 FLuc: inhibits Gal4-VP16 luciferase reporter, ROR gamma counter-screen; Drosophila S2 Gal4-VP16 UAS-luciferase, luminescence, 20 h; Potency, µM (titrated, usually from 53.6 µM), without a hit: top-dose activity, negative = inhibition, most hits filed as inhibitors; hit rate 3.5% among 310,000; AID 2546;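 further: Gal4-VP16 expression switched on by copper sulfate through the metallothionein promoter; potency means the concentration at half of the fitted maximal effect; on the % scale 0 is the no-effect control and ±100 the full control effect; nearly all actives have a fitted effect of over 50% in size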
RORg inh: ROR gamma (mouse) transcription inhibition; Potency, µM (doses to about 53.6 µM), without a hit: top-dose activity change, negative = inhibition, most hits filed as inhibitors; P51450; hit rate 5.4% among 310,000; Drosophila S2 Gal4-RORgamma UAS-luciferase reporter, 20 h; further: potency means the concentration at half of the fitted maximal effect; on the % scale 0 is the no-effect control and ±100 the full control effect; nearly all actives have a fitted effect of over 60% in size
Target sequence (P51450 whole entry, looked up, the tested form may be a part): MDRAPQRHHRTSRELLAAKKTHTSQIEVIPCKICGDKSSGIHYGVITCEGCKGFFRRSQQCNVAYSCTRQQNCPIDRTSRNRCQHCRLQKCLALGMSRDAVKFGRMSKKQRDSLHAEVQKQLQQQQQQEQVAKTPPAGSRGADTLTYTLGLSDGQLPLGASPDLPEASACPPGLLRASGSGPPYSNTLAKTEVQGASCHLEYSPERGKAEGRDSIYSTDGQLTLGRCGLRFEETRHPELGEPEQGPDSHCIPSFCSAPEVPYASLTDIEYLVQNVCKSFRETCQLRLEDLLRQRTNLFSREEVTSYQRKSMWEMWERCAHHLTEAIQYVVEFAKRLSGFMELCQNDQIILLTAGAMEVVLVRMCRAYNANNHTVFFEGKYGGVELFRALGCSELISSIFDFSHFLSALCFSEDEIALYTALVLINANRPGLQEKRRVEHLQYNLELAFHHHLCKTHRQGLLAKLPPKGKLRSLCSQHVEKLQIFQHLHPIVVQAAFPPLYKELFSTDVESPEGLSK
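Compounds are pin-transferred onto Drosophila Schneider cells expressing a copper-inducible Gal4–ROR gamma transactivation domain fusion. After 1 hr, copper sulfate is added to 700 uM final; luciferase is read 20 hr later.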
a7 integrin act: activators of alpha7 integrin expression for muscular dystrophy. alpha7betagal myoblasts, beta-gal FDG fluorescence, 48 h. Potency, µM (doses to about 38.3 µM), for the others: at the highest dose activation, usual class: activators. hit rate 0.064% among 350,000. AID 624291;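 further: potency means the concentration at half of the fitted maximal effect; 100% = response of the positive control SU9516; nearly all actives have a fitted effect of over 60% in size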
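alpha7betagal+/- myoblasts (passage 13, 250/well) treated 48 h at 37C with compounds at 1:260 dilution of DMSO stock. Lysed, then beta-galactosidase activity read as FDG fluorescence (ex 480/em 540) after 30 min, with pre-read for autofluorescence.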
Giardia killer: Giardia lamblia killing | hit rate 0.15% among 340,000 | activity change, % at 7.66 µM, hits read low | Giardia lamblia trophozoite viability; in the data active means activity change below about -80%; inconclusive means between about -30% and that limit;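 further: parasites exposed to compound for two days anaerobically before the ATP read; on the % scale 0 is the no-effect control and ±100 the full control effect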
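Media and compound were dispensed first, then trophozoites at 100 cells/well; plates sat 48 hrs at 37 deg C without oxygen before ATP luminescence reagent was added and read after 15-30 min at room temperature.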
An asterisk follows results filed as active; ? = inconclusive; / = not tested or not shown; [ ] = remark or other dose. Unless noted, the call rests on the fitted dose curve; in most records, active means well fitted curve in the direction sought with a large enough effect; inconclusive means small, poorly fitted or top-dose-only effect, or another doubt; inactive means no such curve, though single readings can be large; an effect the other way counts as inactive or inconclusive.

SMILES	ERG-DNA inh	Gal4-VP16 FLuc	RORg inh	a7 integrin act	Giardia killer
O=S(=O)(c1ccc2c(c1)OCCO2)N1CCN(c2nc(-c3ccccc3)nc3ccccc23)CC1	/	/	/	/	5
Cc1c(/C=N/NC(=O)c2cc(Br)ccc2O)c(=O)n(C)c(=O)n1C	11%	10%	-11%	-1%	3
Cc1cc(N2CCN(c3ccccc3)CC2)nc(-n2nc(C)cc2C)n1	3%	1.3µM*	0.28µM*	-22%	19
Cc1ccc(C(=O)Nc2cccc(C(F)(F)F)c2)cc1NC(=O)c1c[nH]c2cc(C(F)(F)F)ccc2c1=O	1%	/	/	0%	15
CN(C(=O)c1ccoc1)c1ccccc1I	/	-17%	-2%	/	29
COCCCNC(=S)Nc1c(C)cc(C)cc1C	-2%	?	11µM*	5%	-10
CCOc1cc(C(=O)NC(=S)Nc2cccnc2)cc(OCC)c1OCC	-3%	?	13µM*	21%	-6
Cc1cccc(NC(=S)N2CCN(Cc3ccc4c(c3)OCO4)CC2)c1C	0%	-4%[0.365 µM]	-109%	20%	10
CC(C)(C)C(=O)NC(=S)NNC(=O)C(c1ccccc1)c1ccccc1	18%	11µM*	2.8µM*	13%	-22
CCCOc1ccc(/C=N/NC(=O)c2ccc(Cn3cc([N+](=O)[O-])cn3)o2)cc1	-7%	-3%	-1%	-3%	-8
COc1cccc(NS(=O)(=O)c2ccc3c(c2)CCCN3C(=O)C2CCC2)c1	-3%	/	/	/	/
O=C(CCOc1ccccc1)Nc1nnc(-c2ccc3c(c2)OCCO3)o1	10%	20µM*	8.9µM*	-20%	-29
COc1cccc(C(=O)NC(=S)Nc2cccnc2)c1	1%	-25%	?	-8%	-4
CC12CCC(C(=O)N(CSC(=S)N/N=C\c3ccccc3)C1=O)C2(C)C (centres undefined)	10%	1.6µM*	1.1µM*	0%	-18
CC(c1ccon1)N(C)Cc1cn(C)nc1-c1cccc(Cl)c1 (centres undefined)	-1%	5%	-1%	0%	10
C[C@@H](C(=O)O)c1ccc(N2Cc3ccccc3C2=O)cc1	/	2µM*	1.1µM*	/	/
Cc1ccccc1OCC(=O)N/N=C/c1cc2ccccc2nc1Cl	2%	-8%	38%	-10%	-13
COc1ccccc1CNc1cc(-c2cccc(C#N)c2)ncn1	/	8%	1%	/	/
Clc1ccc(/C=N/NC2=Nc3cccc4cccc2c34)cc1	/	14µM*	2µM*	-25%	10
CCC(CC)c1nnc(NC(=O)c2cc(C(=O)OC)cc([N+](=O)[O-])c2)s1	-7%	?	7.1µM*	4%	-24
Cc1c(C(=O)OCc2nc3scc(-c4ccccc4)c3c(=O)[nH]2)cccc1[N+](=O)[O-]	1%	-5%	?	25%	-7
O=C(NCC1CCCO1)c1csc(Nc2cccc3ccccc23)n1 (centres undefined)	-5%	-10%	11µM*	21%	-11
CCOC(=O)c1nnsc1Nc1ccc(C)c(C)c1	-2%	-19%[10 µM]	0.71µM*	25%	0
CC(=O)n1nc(-c2ccccc2)nc1NCc1ccc(F)cc1	-8%	27%	8%	15%	-10
CC(NC(=S)NC1CCC(C(C)(C)C)CC1)c1ccccc1 (centres undefined)	0%	2.8µM*	1.6µM*	-22%	6
SMILES	ERG-DNA inh	Gal4-VP16 FLuc	RORg inh	a7 integrin act	Giardia killer
CCc1nnc(NC(=O)c2cc(-c3ccccn3)nc3ccc(Br)cc23)s1	-1%	?	20µM*	?	?
Cc1nnc(N/N=C/c2ccccc2O)n1N	-2%	?	1.3µM*	-1%	-11
Cc1c(Cl)cccc1NC(=O)CSc1cc(-c2ccccc2)ncn1	2%	/	/	/	/
COc1ccccc1CNC(=O)C(Cc1ccccc1)NS(=O)(=O)c1ccc2c(c1)CCN2C(C)=O (centres undefined)	-3%	/	/	/	/
Cn1c(SCc2ccccc2Cl)nc2c([nH]c3ccccc32)c1=O	-8%	/	/	/	/
O=C(N/N=C/c1cn(-c2ccccc2)nc1-c1cccnc1)c1ccc(F)cc1	15%	4µM*	2.8µM*	-21%	9
CCCC(=O)NC(=S)Nc1cccc2c(O)cccc12	43%	?	13µM*	-28%	-16
Clc1nnc(NN=C2CCCC2)c2ccccc12	-3%	?	8.9µM*	-37%	-9
O=C(N/N=C/c1ccc(Sc2ccccn2)o1)c1cccc([N+](=O)[O-])c1	-3%	11µM*	4µM*	-22%	-1
CC(=O)N1CCC2(CCN(Cc3cc(C(F)(F)F)cc(C(F)(F)F)c3)CC2)CC1	/	-6%	-1%	/	/
COC(=O)NNC(=S)Nc1ccc(Br)cc1	-4%	-15%	14µM*	0%	-7
CCOc1ccc(CCNC(=O)COC(=O)CSc2ccc(C)cc2)cc1OCC	2%	/	/	15%	4
S=C(Nc1ccc2c(c1)OCO2)NC1CCN(Cc2ccccc2)CC1	-8%	-8%	-44%	-9%	-10
CNC1=CN(O)C(c2ccccc2)=c2cc(Cl)ccc2=N1	/	-6%	22%	/	/
CCOc1ccc(CNC(=S)N/N=C/c2ccncc2)cc1	-5%	13µM*	10µM*	-37%	1
Cc1cccc(OCc2n[nH]c(=S)n2Cc2ccccc2)c1	0%	?	2µM*	9%	-8
O=C(Nc1nc(-c2ccc(S(=O)(=O)N3CCOCC3)cc2)cs1)c1ccccc1	-4%	-10%	14%	9%	-19
CC1CCCCC1NC(=O)CCn1c(=S)[nH]c2ccccc2c1=O (centres undefined)	/	/	/	-1%	/
O=[N+]([O-])c1ccc(/C=N/n2c(COc3ccccc3)n[nH]c2=S)cc1	-7%	-26%	7.1µM*	0%	4
S=C(Nc1cccc(Cl)c1)NC1CCCCC1	7%	10µM*	3.5µM*	-46%	-2
C/C(=N\Nc1nc(C)cc(C)n1)c1ccc(N2CCOCC2)cc1	-18%	-5%	11µM*	-28%	-8
COC(=O)C(C(=O)OC)[C@@H](NC(=O)OCc1ccccc1)c1ccccc1	/	-7%	-7%	/	/
N#C/C(=C\c1ccc2c(c1)OCCO2)C(=O)Nc1ccc(C(=O)O)cc1	9%	-13%	-39%	-4%	5
